Holding throughout (assay): log2 fold change, soluble protein after heating vs DMSO (PISA); higher = thermal stabilisation; K562 lysate, 10 uM; active = over 0.2 and 3.5 SD of the protein, either way, in both replicates (recomputed)
Compound in one test: CCCS(=O)(=O)Nc1ccc(F)c(C(=O)c2c[nH]c3ncc(-c4ccc(Cl)cc4)cc23)c1F [vemurafenib]
In short, it runs like this: (§1)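 K562 pellets were dounce-homogenised in PBS pH 7.4 containing 1 mM MgCl2, and the crude extract, at 1 mg/mL protein, was exposed to 10 μM compound for 30 min. Aliquots were heated for 3 min across 48°C-58°C, pooled, brought to 0.5% NP-40 at 4°C and spun at 21,000xg for 90 min, with the supernatant taken as soluble protein. TMTpro 16plex LC-MS/MS with equalised channel sums quantified that protein. Values are log-two fold changes in thermal stability relative to solvent controls, taken from duplicates.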

Compound in test [1]: CCCS(=O)(=O)Nc1ccc(F)c(C(=O)c2c[nH]c3ncc(Cl)cc23)c1F
In short, it runs like this:
as §1

Compound in another test: CCN(CCCOc1ccc2c(Nc3cc(CC(=O)Nc4cccc(F)c4)[nH]n3)ncnc2c1)CCOP(=O)(O)O [barasertib]
In short, it runs like this:
as §1

Compound in test [2]: CC[C@@H]1C(=O)N(C)c2cnc(Nc3ccc(C(=O)NC4CCN(C)CC4)cc3OC)nc2N1C1CCCC1
A digest of the protocol:
as §1

Compound in the next test: CC[C@@H]1C(=O)N(C)c2cnc(Nc3ccc(C(=O)N[C@H]4CC[C@H](N5CCN(CC6CC6)CC5)CC4)cc3OC)nc2N1C(C)C [volasertib]
A digest of the protocol: as §1

Compound in test [3]: CCn1c(C(=O)N(C2CC2)C2CC2)cc2c3c(ncn3C)c(Nc3cc(C)n(C)n3)nc21
In short, it runs like this: as §1

Compound in test [4]: CCn1cc(-c2ccnc3[nH]c(-c4cccc(CN(C)C)c4)cc23)c(-c2ccc(NC(=O)N(C)C)cc2)n1
A digest of the protocol: as §1

Compound in test [5]: CN1CCC(CNc2ccc3ncc(-c4cccc(OC(F)(F)F)c4)n3n2)CC1
In short, it runs like this:
as §1

Compound in another test: CN1CCN(CCOc2cc(OC3CCOCC3)c3c(Nc4c(Cl)ccc5c4OCO5)ncnc3c2)CC1 [saracatinib]
In short, it runs like this:
as §1

Compound in the next test: CN1CCN(c2nc(C3=C(c4c[nH]c5ccccc45)C(=O)NC3=O)c3ccccc3n2)CC1 [sotrastaurin]
A digest of the protocol: as §1

Compound in a further test: CN1CCc2c(c3ccccc3n2Cc2ccc(C(=O)NO)cc2)C1 [Tubastatin A]
A digest of the protocol: as §1

Compound in test [6]: CNC(=O)C1=CC=CC=C1NC2=NC(=NC=C2Cl)NC3=C(C=C(C=C3)N4CCOCC4)OC
In short, it runs like this: as §1

Compound in the next test: CNC(=O)c1ccc(Nc2ncc(C(F)(F)F)c(NCc3nccnc3N(C)S(C)(=O)=O)n2)cc1 [defactinib]
In short, it runs like this: as §1

Compound in test [7]: CNc1nc(-c2ccc3c(N)n[nH]c3c2)cc(N2C[C@@H](C(=O)NC3CCCCC3)CC[C@H]2C)n1
A digest of the protocol:
as §1

Compound in the next test: COC(=O)N[C@@H](C)CNc1nccc(-c2cn(C(C)C)nc2-c2cc(Cl)cc(NS(C)(=O)=O)c2F)n1 [encorafenib]
In short, it runs like this:
as §1

Compound in test [8]: COC(=O)[C@H](CCSC)NC(=O)C1=C(C=C(C=C1)NC[C@H](CS)N)C2=CC=CC=C2
A digest of the protocol: as §1

Compound in a further test: COc1cc(Nc2ncc3c(n2)-c2ccc(Cl)cc2C(c2c(F)cccc2OC)=NC3)ccc1C(=O)O [alisertib]
A digest of the protocol: as §1

Compound in test [9]: COc1cc2nc(-c3cc(F)ccc3O)nc(N[C@@H]3CNC[C@H]3C(C)(C)O)c2cc1OC
A digest of the protocol:
as §1

Compound in a further test: COc1cc2ncnc(Nc3ccc(F)c(Cl)c3)c2cc1OCCCN1CCOCC1 [gefitinib]
A digest of the protocol: as §1

Compound in another test: CN1CC[C@H](c2c(O)cc(O)c3c(=O)cc(-c4ccccc4Cl)oc23)[C@H](O)C1 [alvocidib]
A digest of the protocol:
as §1

Targets with a hit are over-represented here; the source holds about 8,800 in all. About 0.5% of all pairs of compound and target were hits. A number with no mark means an inactive call.

We go through nine targets from the supplement of paper PMC10849652.

Chain of UniProt O95271 (O95271 whole entry, looked up): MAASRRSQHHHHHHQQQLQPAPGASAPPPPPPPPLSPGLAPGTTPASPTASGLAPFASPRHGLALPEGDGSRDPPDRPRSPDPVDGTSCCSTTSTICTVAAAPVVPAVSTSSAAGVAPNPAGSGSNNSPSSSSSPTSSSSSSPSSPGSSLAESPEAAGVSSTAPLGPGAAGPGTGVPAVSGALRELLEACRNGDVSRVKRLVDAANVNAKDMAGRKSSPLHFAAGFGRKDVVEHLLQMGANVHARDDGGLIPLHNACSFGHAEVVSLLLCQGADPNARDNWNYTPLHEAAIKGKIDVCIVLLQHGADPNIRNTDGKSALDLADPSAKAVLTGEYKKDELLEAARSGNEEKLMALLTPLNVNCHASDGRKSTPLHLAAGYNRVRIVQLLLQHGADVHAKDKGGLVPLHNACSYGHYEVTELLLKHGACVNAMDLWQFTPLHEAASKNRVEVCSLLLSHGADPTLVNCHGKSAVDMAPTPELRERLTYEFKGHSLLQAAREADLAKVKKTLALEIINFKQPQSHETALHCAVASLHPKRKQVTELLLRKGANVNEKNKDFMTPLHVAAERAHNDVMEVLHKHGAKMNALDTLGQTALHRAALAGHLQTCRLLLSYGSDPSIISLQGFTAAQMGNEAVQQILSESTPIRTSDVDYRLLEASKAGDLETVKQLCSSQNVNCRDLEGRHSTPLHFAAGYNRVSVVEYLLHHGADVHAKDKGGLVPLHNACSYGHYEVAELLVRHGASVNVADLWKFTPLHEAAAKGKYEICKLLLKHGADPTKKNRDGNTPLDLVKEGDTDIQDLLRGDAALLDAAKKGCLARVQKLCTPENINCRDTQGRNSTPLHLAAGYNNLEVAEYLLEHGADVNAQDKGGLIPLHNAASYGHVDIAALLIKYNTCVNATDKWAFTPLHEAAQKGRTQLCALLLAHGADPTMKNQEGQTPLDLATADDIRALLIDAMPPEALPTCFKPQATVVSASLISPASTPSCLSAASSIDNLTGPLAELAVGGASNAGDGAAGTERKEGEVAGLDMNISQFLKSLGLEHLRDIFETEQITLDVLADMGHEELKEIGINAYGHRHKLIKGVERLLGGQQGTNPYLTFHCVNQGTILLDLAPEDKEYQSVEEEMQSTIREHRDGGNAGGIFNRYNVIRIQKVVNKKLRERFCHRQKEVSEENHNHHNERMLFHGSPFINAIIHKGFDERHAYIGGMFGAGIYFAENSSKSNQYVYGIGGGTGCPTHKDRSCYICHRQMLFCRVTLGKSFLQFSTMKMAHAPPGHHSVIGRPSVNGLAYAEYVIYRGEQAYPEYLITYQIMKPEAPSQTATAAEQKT
Chain of UniProt Q9BUB7 (Q9BUB7 whole entry, looked up): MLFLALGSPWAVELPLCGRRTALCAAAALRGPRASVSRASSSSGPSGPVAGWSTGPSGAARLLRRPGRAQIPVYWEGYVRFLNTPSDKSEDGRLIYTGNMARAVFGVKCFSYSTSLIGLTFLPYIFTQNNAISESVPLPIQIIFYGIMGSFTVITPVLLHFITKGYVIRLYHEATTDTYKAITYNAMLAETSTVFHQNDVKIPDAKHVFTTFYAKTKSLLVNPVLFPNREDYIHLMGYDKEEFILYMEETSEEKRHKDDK
Chain of UniProt Q14CS0 (Q14CS0 whole entry, looked up): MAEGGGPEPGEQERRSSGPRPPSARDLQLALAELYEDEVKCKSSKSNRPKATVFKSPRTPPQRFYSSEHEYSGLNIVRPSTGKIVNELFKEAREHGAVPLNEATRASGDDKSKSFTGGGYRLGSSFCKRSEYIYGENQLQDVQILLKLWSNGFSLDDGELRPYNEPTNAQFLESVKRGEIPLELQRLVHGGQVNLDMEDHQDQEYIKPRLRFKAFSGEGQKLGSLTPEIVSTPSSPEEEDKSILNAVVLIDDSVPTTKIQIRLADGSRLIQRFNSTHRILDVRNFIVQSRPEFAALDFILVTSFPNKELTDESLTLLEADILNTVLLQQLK
Chain of UniProt O75382 (O75382 whole entry, looked up): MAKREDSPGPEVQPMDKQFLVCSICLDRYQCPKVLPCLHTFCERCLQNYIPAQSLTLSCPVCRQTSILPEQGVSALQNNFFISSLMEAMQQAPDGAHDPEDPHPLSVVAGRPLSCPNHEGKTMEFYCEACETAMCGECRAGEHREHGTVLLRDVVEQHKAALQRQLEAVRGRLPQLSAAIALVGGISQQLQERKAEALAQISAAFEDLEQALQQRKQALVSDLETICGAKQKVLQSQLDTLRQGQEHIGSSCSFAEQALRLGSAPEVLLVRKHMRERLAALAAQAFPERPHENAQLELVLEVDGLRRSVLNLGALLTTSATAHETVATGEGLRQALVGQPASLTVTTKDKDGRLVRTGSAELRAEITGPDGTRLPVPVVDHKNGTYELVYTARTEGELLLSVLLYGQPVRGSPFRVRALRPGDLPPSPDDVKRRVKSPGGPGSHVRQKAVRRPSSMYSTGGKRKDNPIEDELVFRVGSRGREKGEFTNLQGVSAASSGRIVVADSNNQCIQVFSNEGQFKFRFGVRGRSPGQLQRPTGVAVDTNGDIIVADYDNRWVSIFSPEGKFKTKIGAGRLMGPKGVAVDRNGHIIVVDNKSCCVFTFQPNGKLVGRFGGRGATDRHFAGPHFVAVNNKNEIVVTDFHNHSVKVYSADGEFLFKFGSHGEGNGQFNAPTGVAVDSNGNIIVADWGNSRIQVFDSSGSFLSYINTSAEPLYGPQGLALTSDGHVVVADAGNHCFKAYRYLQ
Chain of UniProt Q96RT8 (Q96RT8 whole entry, looked up): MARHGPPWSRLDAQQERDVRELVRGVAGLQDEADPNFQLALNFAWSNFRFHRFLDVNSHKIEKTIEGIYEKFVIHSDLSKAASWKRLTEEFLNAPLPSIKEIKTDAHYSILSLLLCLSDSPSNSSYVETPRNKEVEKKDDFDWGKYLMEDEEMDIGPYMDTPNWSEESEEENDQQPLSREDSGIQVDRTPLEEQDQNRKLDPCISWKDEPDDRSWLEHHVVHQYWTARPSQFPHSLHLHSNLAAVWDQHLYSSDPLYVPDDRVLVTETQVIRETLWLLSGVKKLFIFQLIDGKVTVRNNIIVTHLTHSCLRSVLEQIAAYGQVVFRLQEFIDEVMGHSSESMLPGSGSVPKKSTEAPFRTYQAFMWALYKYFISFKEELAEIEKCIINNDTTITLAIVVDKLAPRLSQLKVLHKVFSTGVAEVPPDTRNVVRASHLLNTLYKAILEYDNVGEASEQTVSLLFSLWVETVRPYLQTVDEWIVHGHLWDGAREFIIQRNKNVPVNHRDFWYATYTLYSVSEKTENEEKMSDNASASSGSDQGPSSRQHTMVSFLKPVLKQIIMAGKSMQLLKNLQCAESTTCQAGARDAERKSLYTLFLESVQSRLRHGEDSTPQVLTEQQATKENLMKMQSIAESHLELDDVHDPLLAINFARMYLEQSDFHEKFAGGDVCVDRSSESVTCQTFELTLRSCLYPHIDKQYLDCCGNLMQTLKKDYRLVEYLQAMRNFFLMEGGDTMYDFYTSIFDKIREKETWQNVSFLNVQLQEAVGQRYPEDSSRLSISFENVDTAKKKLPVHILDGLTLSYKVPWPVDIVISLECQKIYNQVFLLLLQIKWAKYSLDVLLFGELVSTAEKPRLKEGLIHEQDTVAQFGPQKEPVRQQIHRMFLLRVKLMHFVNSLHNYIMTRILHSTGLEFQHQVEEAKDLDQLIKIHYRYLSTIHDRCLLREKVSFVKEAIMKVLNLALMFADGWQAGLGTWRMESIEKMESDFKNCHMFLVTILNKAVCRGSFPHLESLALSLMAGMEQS
Chain of UniProt P10646 (P10646 whole entry, looked up): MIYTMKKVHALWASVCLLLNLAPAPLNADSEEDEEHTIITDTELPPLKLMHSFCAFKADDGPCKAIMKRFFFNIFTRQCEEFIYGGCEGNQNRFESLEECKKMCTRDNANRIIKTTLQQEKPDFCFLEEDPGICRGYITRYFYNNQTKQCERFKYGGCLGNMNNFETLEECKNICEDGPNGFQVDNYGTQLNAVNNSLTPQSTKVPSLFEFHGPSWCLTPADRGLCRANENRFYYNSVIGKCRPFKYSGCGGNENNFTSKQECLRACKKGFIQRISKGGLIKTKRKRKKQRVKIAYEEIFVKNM
Chain of UniProt Q9UHD2 (Q9UHD2 whole entry, looked up): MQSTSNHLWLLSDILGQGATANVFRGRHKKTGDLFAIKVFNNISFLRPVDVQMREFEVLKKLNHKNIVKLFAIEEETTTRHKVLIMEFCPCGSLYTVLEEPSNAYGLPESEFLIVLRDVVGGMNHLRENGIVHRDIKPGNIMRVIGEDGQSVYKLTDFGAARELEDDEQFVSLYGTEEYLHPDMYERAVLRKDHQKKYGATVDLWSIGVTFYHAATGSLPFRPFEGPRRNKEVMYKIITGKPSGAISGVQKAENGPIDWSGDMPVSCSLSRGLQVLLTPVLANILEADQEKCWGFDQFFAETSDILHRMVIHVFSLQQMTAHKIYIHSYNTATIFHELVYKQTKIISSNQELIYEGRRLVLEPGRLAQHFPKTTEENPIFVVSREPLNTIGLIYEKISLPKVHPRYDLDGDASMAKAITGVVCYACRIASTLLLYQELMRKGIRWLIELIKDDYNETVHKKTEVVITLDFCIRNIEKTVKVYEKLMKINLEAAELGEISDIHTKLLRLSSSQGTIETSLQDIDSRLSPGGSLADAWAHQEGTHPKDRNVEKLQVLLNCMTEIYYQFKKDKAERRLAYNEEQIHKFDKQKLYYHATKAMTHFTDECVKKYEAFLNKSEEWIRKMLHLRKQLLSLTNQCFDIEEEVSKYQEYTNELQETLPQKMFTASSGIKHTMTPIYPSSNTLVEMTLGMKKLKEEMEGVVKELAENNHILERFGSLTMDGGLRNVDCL
Chain of UniProt Q53S58 (Q53S58 whole entry, looked up): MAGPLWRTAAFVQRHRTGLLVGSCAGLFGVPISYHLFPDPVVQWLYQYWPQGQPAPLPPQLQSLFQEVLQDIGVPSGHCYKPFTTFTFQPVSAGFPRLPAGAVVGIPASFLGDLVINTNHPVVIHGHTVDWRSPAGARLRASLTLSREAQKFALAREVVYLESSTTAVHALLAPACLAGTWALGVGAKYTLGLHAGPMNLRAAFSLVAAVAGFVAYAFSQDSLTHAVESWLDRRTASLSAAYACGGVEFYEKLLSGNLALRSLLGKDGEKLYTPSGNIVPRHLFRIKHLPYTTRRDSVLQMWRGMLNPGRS

Consider TBK1 (UniProt Q9UHD2), for which the log2 fold change in the test with vemurafenib was 0.008; in [1], 0.002; in the test with barasertib it was -0.03; in test [2], -0.058; in the test with volasertib, -0.064; in test [3], -0.021. The log2 fold change in test [4] was 0.216; in test [5] it was 0.079; with saracatinib, -0.029; in the test with sotrastaurin, -0.045; with Tubastatin A, -0.16; in test [6], 0.528 (active). Moreover, the log2 fold change was 0.328 with defactinib; -0.035 in test [7]; 0.014 with encorafenib; -0.293 in test [8]; 0.039 with alisertib; -0.007 in test [9]. Further, the log2 fold change in the test with gefitinib is -0.032.
TNKS (UniProt O95271): the log2 fold change with vemurafenib is -0.035; in [1], 0.124; in test [2] it was 0.055; with volasertib, -0.11; in [3] it was 0.027; in test [4], 0.207. The log2 fold change in test [5] is -0.092; with saracatinib, -0.007; in the test with sotrastaurin, 0.021; in the test with alvocidib it was -0.223; with Tubastatin A, -0.087; in [6], 0.04. For the same target, the log2 fold change with defactinib is -0.013; in [7] it was -0.031; with encorafenib it was -0.078; in [8] it was 0.022; with alisertib, -0.002; in test [9], -0.072. Moreover, in the test with gefitinib, the log2 fold change is -0.069.
For UBAP2L (UniProt F8W726), the log2 fold change was 0.094 with vemurafenib; -0.031 in test [1]; -0.018 with volasertib; -0.052 in the test with sotrastaurin; 0.06 with defactinib; 0.093 in test [9].
Turning to UBXN2B (UniProt Q14CS0), the log2 fold change in the test with vemurafenib was 0.148; in test [1], 0.049; with barasertib, 0.147; in test [2], 0.065; with volasertib, -0.066; in test [3], -0.035. Further, the log2 fold change in test [4] is -0.142; in test [5], 0.074; in the test with saracatinib it was -0.068; with alvocidib, -0.123; with Tubastatin A, -0.001; in test [6] it was -0.046. Further, the log2 fold change is 0.07 with defactinib; -0.018 in test [7]; -0.037 with encorafenib; 0.069 in [8]; 0.174 with alisertib; -0.114 in test [9]. Besides, in the test with gefitinib, the log2 fold change was 0.008.
As to TMEM70 (UniProt Q9BUB7), the log2 fold change is -0.016 in the test with vemurafenib; 0.029 in test [1]; 0.063 with barasertib; -0.072 in [2]; -0.004 with volasertib; -0.027 in test [3]. Further, the log2 fold change is -0.378 (active) in test [4]; 0.027 in test [5]; 0.023 with saracatinib; 0.122 with sotrastaurin; -0.037 in the test with alvocidib; -0.015 in the test with Tubastatin A. For the same target, the log2 fold change in [6] is -0.025; with defactinib it was -0.001; in test [7], -0.056; with encorafenib it was 0.021; in [8] it was -0.002; with alisertib it was 0.024. For the same target, the log2 fold change in [9] was -0.041; with gefitinib it was -0.036.
Consider TRIM3 (UniProt O75382), for which the log2 fold change with vemurafenib is 0.13; in test [1], -0.085; in test [2], -0.029; in the test with volasertib, 0.09; in [6], 0.06; with defactinib, -0.095. The figures for the log2 fold change (with encorafenib; in test [8]; in test [9]) were 0.034, 0.041 and 0.069, respectively.
Regarding TUBGCP5 (UniProt Q96RT8), the log2 fold change is -0.023 with vemurafenib; -0.351 in test [1]; -0.057 in the test with barasertib; -0.204 in test [2]; 0 with volasertib; 0.004 in test [3]. Moreover, the log2 fold change in test [4] is -0.06; in test [5] it was 0.088; in the test with saracatinib it was -0.075; in the test with sotrastaurin, 0.033; in the test with alvocidib, -0.069; with Tubastatin A, -0.128. For the same target, the log2 fold change was -0.159 in the test with defactinib; -0.055 in [7]; 0.179 with encorafenib; 0.145 in [8]; -0.023 in the test with alisertib; 0.025 in test [9]. Moreover, in the test with gefitinib, the log2 fold change was -0.007.
For the target TFPI (UniProt P10646), the log2 fold change is -0.079 with vemurafenib; 0.005 in test [1]; 0.015 with barasertib; -0.019 in test [2]; 0.016 with volasertib; 0.093 in [3]. Also, the log2 fold change in test [4] is 0.689 (active); in [5], -0.321; with sotrastaurin it was 0.167; with alvocidib, 0.245; with Tubastatin A, -0.012; in test [6], 0.036. The log2 fold change is 0.056 with defactinib; 0.072 with encorafenib; -0.017 in [8]; -0.003 in the test with alisertib; -0.128 in test [9]; 0.061 in the test with gefitinib.
For TMEM177 (UniProt Q53S58), the log2 fold change in the test with vemurafenib was -0.057; in [1], 0.011; in the test with barasertib, 0.063; in test [2], -0.005; with volasertib, -0.076; in test [3], 0.078. In addition, the log2 fold change in test [4] was 0.056; in [5], -0.161; with sotrastaurin it was -0.017; in the test with alvocidib, 0.042; in the test with Tubastatin A it was 0.05; in test [6], 0.075. The log2 fold change is -0.009 with defactinib, 0.019 in the test with encorafenib, 0.153 in test [8] and 0.002 in test [9].
